Hits are enriched below; roughly 0.97% of the tested compounds scored in any of these assays.
uPA generation: blocks generation of uPA at the cell surface | cell surface uPA generation assay, qHTS | Potency, µM (top dose mostly 38.3 µM), for the others: at the top dose activity change, negative = inhibition, actives largely listed as inhibitors | actives 0.31% (n = 330,000) | AID 540303; active means well fitted inhibition curve with a large enough effect; inconclusive means small, poorly fitted or top-dose-only effect; inactive means no such curve, though single readings can be large or run the other way; tested in mouse RAW 264.7 cells; further: potency means the concentration at half of the fitted maximal effect; on the % scale 0 is the no-effect control and ±100 the full control effect; nearly all actives have a fitted effect of over 55% in size
CCT modulator: changes cytosolic chaperonin activity; actives 0.3% (n = 360,000); activity change, % (test concentration not listed), hits read low; AID 651819; purified chaperonin ATPase assay, HTRF ADP detection, 30 min; in the data active means activity change below about -30%; further: on the % scale 0 is the no-effect control and ±100 the full control effect
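We incubate TRiC, 40 or 20 nM final, with library compounds at 76 uM and 10 uM ATP for 30 min at 37 °C. ADP formed is detected with Transcreener HTRF reagents after 30 min at room temperature.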
pAkt inh: Akt phosphorylation inhibition; Neuro2A IGF-stimulated pAkt S473 HTRF, 20 min; active compounds read low; activity change, % for hits at 50 µM; actives 0.32% (n = 360,000); in the data active means activity change below about -80%; inconclusive means mostly about -51% to -80%; further: on the % scale 0 is the no-effect control and ±100 the full control effect
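Neuro2A cells in DMEM with 0.5% FBS, overnight at 37 deg C, given compound at single 50 µM final, then IGF (6 nM final) for 20 min at 37 deg C. Lysed; phospho-Akt Ser473 by HTRF after 24 h, 665/615 ratio.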
Epigenetic reg: derepresses silenced GFP reporter in murine cells | murine LDR cells, GFP reporter derepression, 30 h | Potency, µM (highest dose often 53.9 µM), for the others: at the top dose GFP activation, most hits filed as activators | actives 0.2% (n = 280,000) | AID 1865; further: potency means the concentration at half of the fitted maximal effect; % of control where 0% means no effect; nearly all actives have a fitted effect of over 60% in size
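GFP-positive cell count by laser-scanning cytometry (objects 20–120 um) after 30 h, 37 C compound exposure of murine LDR cells; reporter is CMV-GFP integrated at a silenced locus, inducible by HDAC or DNMT inhibitors.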
MmCpn inh: M. maripaludis TRiC chaperonin inhibition. actives 0.031% (n = 330,000). Potency, µM (highest dose often 76.9 µM), without a hit: at the top dose activity, negative = inhibition, usual class: inhibitors. AID 504842. purified Mm-Cpn ATPase, ADP Transcreener TR-FRET; further: potency means the concentration at half of the fitted maximal effect; on the % scale 0 is the no-effect control and ±100 the full control effect; nearly all actives have a fitted effect of over 80% in size
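Inhibition of chaperonin ATP hydrolysis is measured as reduced ADP production, detected by competitive TR-FRET in which signal falls with ADP. Final enzyme 25 nM and ATP 10 uM, reacted 30 min at 37°C.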
MBNL1 CUG block: blocks human MBNL1 binding to CUG repeat RNA; TR-FRET MBNL1-His/biotin-(CUG)12 binding, 665/545 ratio; Potency, µM (top dose mostly 57.5 µM), inactives show at the highest dose activity change, negative = inhibition, hits mostly inhibitors; actives 0.036% (n = 280,000); active means well fitted inhibition curve with a large enough effect in the signal ratio, with a control signal flat, not every such curve was filed as active; inconclusive means small, poorly fitted or top-dose-only effect, or effect the other way, or a change in a side signal; inactive means no such curve, though single readings can be large or run the other way; the % refers to the signal ratio; further: potency means the concentration at half of the fitted maximal effect; on the % scale 0 is the no-effect control and ±100 the full control effect
Target sequence (Q9NR56 whole entry, looked up): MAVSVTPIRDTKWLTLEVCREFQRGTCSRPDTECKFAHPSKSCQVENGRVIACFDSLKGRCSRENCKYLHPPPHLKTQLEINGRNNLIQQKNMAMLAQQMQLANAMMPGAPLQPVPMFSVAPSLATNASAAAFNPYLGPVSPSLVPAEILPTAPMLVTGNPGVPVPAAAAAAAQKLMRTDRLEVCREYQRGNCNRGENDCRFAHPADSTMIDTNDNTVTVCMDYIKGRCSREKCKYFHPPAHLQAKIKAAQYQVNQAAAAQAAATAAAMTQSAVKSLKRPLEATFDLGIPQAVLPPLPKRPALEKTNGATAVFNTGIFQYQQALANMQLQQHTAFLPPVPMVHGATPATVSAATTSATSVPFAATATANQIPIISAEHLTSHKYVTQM
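Compound titration spanned 92 nM–58 uM against the MBNL1-His/biotin-(CUG)12 complex. After 60 min at room temperature with 5 nM streptavidin-XL665 and 0.055 ng/ul terbium anti-His, ratiometric 665/545 nm emission (Ex 340 nm) normalized to controls.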
* hit, by the source's call; i = inactive; ? = inconclusive; · = not tested or not shown; [ ] = another dose, or the depositor's remark. Unless noted, the call rests on the fitted dose curve; in most records, active means well fitted curve in the direction sought with a large enough effect; inconclusive means small, poorly fitted or top-dose-only effect, or another doubt; inactive means no such curve, though single readings can be large; an effect the other way counts as inactive or inconclusive.

SMILES	uPA generation	CCT modulator	pAkt inh	Epigenetic reg	MmCpn inh	MBNL1 CUG block
CCc1nc2c(OCc3ccc(Cl)cc3)cccn2c1N(C)C(=O)c1ccc(C)cc1	·	-2	i	·	·	·
CCOc1cc(C(=O)OC(C)C(=O)Nc2ncc(Cl)cc2Cl)ccc1OCC(=O)N1CCOCC1 (stereo not given)	8.9µM*	-3	i	0%	-1%	1%
O=C1N/C(=C/c2cccn2-c2ccc(F)cc2)C(=O)N1Cc1ccccc1F	2%	-14	i	14%	-2%	3%
C(=C\c1ccc2ccccc2n1)/c1ccccc1	5.6µM*	-1	i	-7%	1%	?
O=C(NCc1ccc(F)cc1)c1ccc(NC(=O)C2CCCO2)cc1 (stereo not given)	0%	0	i	·	-2%	1%
OCCC1CN(Cc2cc(F)ccc2-n2cccn2)CCN1C1CCCC1 (stereo not given)	-9%	-30*	i	-1%	0%	-9%
CCOc1cc(N2CCOCC2)c(OCC)cc1NC(=O)COc1ccccc1[N+](=O)[O-]	1%	-9	i	6%	0%	·
Brc1cc(Br)c2ncnc(N3CCCCC3)c2c1	-3%	-4	-82%*	0%	-17%	?
COc1ccc(C(NC(=O)C(C)C)c2ccc3cccnc3c2O)cc1 (stereo not given)	7%	-3	i	3.5µM*	2%	13%
COc1ccc(CNc2ccnc(-c3ccccc3C(F)(F)F)n2)c(OC)c1	·	·	·	4%	·	·
O=C(Nc1cccc(Cl)c1)Nc1ccccc1C(=O)O	8.9µM*	1	i	7%	2%	-10%
O[C@@H]1[C@@H](O)C=C2CCN3Cc4cc5c(cc4[C@H]1C23)OCO5 (stereo not given in full)	1µM*	-4	i	·	-1%	·
Cc1nnc(NC(=O)c2sc3nc(-c4cccs4)cc(C(F)(F)F)c3c2N)s1	-2%	-1	i	9%	-2%	13%
Cc1ccc2c(c1)/C(=C/c1ccc(F)cc1)C(=O)N2	0%	0	i	·	0%	0%
CCOC(=O)C1=C(C)N=C2SC(C)C(=O)N2C1c1ccc(OC(C)=O)c(OC)c1 (stereo not given)	3%	-1	-104%*	0%	1%	3%
CCOC(=O)N1CCN(c2ncnc3c2[nH]c2ccc(F)cc23)CC1	-12%	2	i	-1%	1%	-9%
Cn1c(=O)c2c(=O)cc(NNC(=O)CC#N)[nH]c2n(C)c1=O	11%	0	i	0%	0%	-10%
COc1ccc(S(=O)(=O)NCc2csc(C)n2)cc1OC	-4%	-1	i	·	2%	-3%
CC(C)(C)c1ccc(S(=O)(=O)Nc2cccc(C3OCCCO3)c2)cc1	2%	-1	i	-1%	0%	·
CCn1c(SCC(=O)Nc2nc3ccccc3s2)nnc1-c1ccc(Br)cc1	-1%	1	-89%*	3%	1%	0%
O=C(CSc1nnc(CNC(=O)c2ccco2)o1)Nc1ccc(OC(F)(F)F)cc1	13%	-47*	·	·	-1%	-4%
O=C(CSc1ncc(-c2ccccc2)nn1)NCc1ccco1	-7%	-92*	i	-1%	-1%	?
Cn1cnc(S(=O)(=O)N2CCN(c3ccc(Cl)cc3)CC2)c1	3%	-1	i	·	1%	3%
Cc1ccc(NC(=O)COC(=O)c2oc3ccccc3c2C)cc1S(=O)(=O)N1CCOCC1	1%	-5	i	·	-5%	·
O=C1Nc2cnc(Cl)nc2Nc2ccccc21	·	-1	i	·	·	·
SMILES	uPA generation	CCT modulator	pAkt inh	Epigenetic reg	MmCpn inh	MBNL1 CUG block
Cc1cc(COc2ccccc2OCCN2CCN(C)CC2)no1	-3%	1	-104%*	0%	0%	2%
N#C/C(=N/Nc1ccc(OC(F)(F)F)cc1)C(N)=S	7.9µM*	-3	i	-1%	-10%	·
Cc1ccc(N(Cc2cc(=O)[nH]c3ccccc23)C(=O)c2ccco2)cc1	0%	-3	-119%*	0%	-2%	3%
CC/C(=N\NC(=O)c1nnn(-c2nonc2N)c1CN(C)c1ccccc1)c1ccccc1	-12%	-67*	·	·	1%	9%
Clc1ccc(OCCNCCc2ccccc2)cc1	10%	-4	i	·	3%	-3%
CCN1/C(=C/c2cccc[n+]2C)Sc2ccc(OC)cc21	?	1	i	·	-2%	?
CNC(=O)c1ccsc1NC(=O)c1ccc(S(=O)(=O)N2CCCc3ccccc32)cc1	?	0	i	-2%	28µM*	92%
COc1ccc(C2/C=C\CN(CC(C)C)CC(=O)N2Cc2cccc(F)c2)cc1 (stereo not given)	0%	2	i	-1%	1%	·
Cc1c(CC(=O)O)c(=O)oc2cc(OCc3nn[nH]n3)ccc12	3%	-2	-98%*	0%	-2%	0%
COC(=O)C1C/C(=N/NS(=O)(=O)c2ccc(C)cc2)CS1 (stereo not given)	-2%	-2	i	·	?	-7%
COc1ccccc1NC(=O)c1c(C)nn(-c2ccccc2)c1Cl	6%	-1	i	·	1%	2%
Nc1nc(Nc2ccccc2)nc2c1ncn2[C@@H]1O[C@H](CO)[C@H](O)[C@H]1O	·	·	·	0%	·	·
COc1ccc(NC(=O)c2cc(-c3ccc(OC)c(OC)c3)on2)cc1OC	9%	-3	-88%*	-1%	0%	7%
CCn1c(SCC(=O)NC2CCCCC2)nnc1-c1cccs1	·	-2	-98%*	0%	2%	2%
COc1ccc2[nH]c(-c3cccc(F)c3)cc(=O)c2c1	0.35µM*	-1	i	-2%[96.6 µM]	1%	13%
Cc1ccc(-c2cc(-c3nnc(SCC(=O)N(C)CCC#N)n3N)c3ccccc3n2)cc1	-4%	-1	-115%*	-1%	1%	?
CCCCC(C(=O)NC1CCCC1)N(C(=O)c1snc(C(N)=O)c1N)c1ccc(C)cc1 (stereo not given)	5%	-3	i	·	-1%	3%
CC1CCN(C(=O)c2cc3ccccc3o2)CC1	-4%	-36*	i	-1%	0%	2%
CCOC(=O)c1[nH]c2ccc(OC)cc2c1NS(=O)(=O)c1ccc(Cl)s1	-8%	9	i	0%	0%	393%
CCc1ccccc1NC(=O)c1cnn2c(C(F)(F)F)cc(-c3ccc(OC)c(OC)c3)nc12	·	·	·	13µM*	·	·
O=C1c2ccccc2NC(c2ccc(Cl)cc2Cl)N1O (stereo not given)	-14%	-6	-132%*	0%	1%	7%
NC(=O)COc1ccc(NC(=O)OCc2ccccc2)cc1	-15%	0	-107%*	0%	1%	-1%
COc1cc(-c2nc3c4ccccc4nc(=S)n3[nH]2)cc(OC)c1OC	-5%	-37*	i	·	1%	-6%
